Here are results for 96 molecules from PubChem BioAssay AID1259374 (The Scripps Research Institute Molecular Screening Center, 2018).

SMILES strings stand for the structures. Where “and” joins values, the source holds several entries; their conditions need not be identical. Equal values may be shown once. Out of some 650,000 compounds screened, about 5,900 (0.91%) were called active. Rule as the data show it: active = inhibition above about 50%; inactive = the rest. This excerpt belongs to a sample that is enriched for actives.

Sequence of Microphthalmia-associated transcription factor (Homo sapiens) (O75030 whole entry, looked up): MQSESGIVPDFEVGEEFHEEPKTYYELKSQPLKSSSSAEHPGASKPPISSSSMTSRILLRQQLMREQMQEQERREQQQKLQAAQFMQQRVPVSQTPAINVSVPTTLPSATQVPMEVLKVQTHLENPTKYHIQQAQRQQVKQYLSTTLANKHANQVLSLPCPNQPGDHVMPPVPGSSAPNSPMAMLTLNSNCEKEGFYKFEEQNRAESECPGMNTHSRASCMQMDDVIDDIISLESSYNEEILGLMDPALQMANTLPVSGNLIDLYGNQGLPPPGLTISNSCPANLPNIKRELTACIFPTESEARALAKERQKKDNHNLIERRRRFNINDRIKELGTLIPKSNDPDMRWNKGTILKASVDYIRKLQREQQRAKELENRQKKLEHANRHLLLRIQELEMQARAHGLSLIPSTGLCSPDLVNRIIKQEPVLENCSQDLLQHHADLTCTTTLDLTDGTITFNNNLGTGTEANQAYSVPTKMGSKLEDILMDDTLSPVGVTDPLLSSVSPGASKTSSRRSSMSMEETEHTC

The test addresses Microphthalmia-associated transcription factor (Homo sapiens) (UniProt O75030). Put plainly: MITF inhibitors, primary screen, biochemical, AlphaScreen, human (AID 1259374).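 Also: 0% = vehicle wells with protein.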 The following applies: AlphaScreen MITF homodimerization, bead proximity signal; at 2.6 µM; active compounds read high. In general terms: Bead proximity is the source of the signal in Alpha formats.
A word on the inhibition: it is the drop in the measured response relative to a control, in per cent. As for `COc1cc(N2CCOCC2)ccc1Nc1cc(Nc2ccccc2C(N)=O)ccn1`, the inhibition was 21.1% (inactive). Then `c1ccc(CCc2nnc3n2CCN(Cc2cccnc2)CC3)cc1`, with 4.85% (inactive); and `O=C(COC(=O)c1ccco1)Nc1ccc(Cl)c(Cl)c1`, with -6.47% (inactive); and `Cc1cc([N+](=O)[O-])cc2c1NC(C(=O)O)C1CC=CC21` (stereo unspecified), with 24.6% (inactive). Turning to `COc1ccc(/C(O)=C/c2nc3cc(C)ccc3oc2=O)cc1OC`, the inhibition is 3.89% (inactive). Regarding `COc1ccccc1NC(=O)CN1C(=O)C2CC=C(Cl)CC2C1=O` (stereo unspecified), the inhibition was 2.72% (inactive). For `Cc1ccc(C)c(NCN2C(=O)CSC2=O)c1`, the inhibition is 17.9% (inactive). `CCN(CC)S(=O)(=O)c1ccc(OCC(=O)Nc2ccc(C(C)=O)cc2)c([N+](=O)[O-])c1`: the inhibition was -5.88% (inactive). Consider `OCCNCCCOc1ccc(I)cc1`, for which the inhibition is -4.92% (inactive). As to `COc1cccc(C(=O)NC(c2cccc([N+](=O)[O-])c2)c2cc(Cl)c3cccnc3c2O)c1` (stereo unspecified), the inhibition is 4.72% (inactive). With `COc1cc(C(=O)/C(=C/c2ccccc2F)c2nc3ccccc3o2)cc(OC)c1OC`, the inhibition was 5.52% (inactive).

As to `COc1ccc(CNCc2cccc(F)c2)c(OC)c1`, the inhibition is 17.1% (inactive). As to `Fc1ccccc1OCCCCn1cncn1`, the inhibition was 20.2% (inactive).

Take `COC(=O)Cn1cc(-c2ccc([N+](=O)[O-])cc2)nc1SCC(=O)NC(C)(C)C`: the inhibition is -1.03% (inactive). For the molecule `O=C(CSc1ccccc1)Nc1nc(-c2ccccn2)cs1`, the inhibition was 0.84% (inactive).

Regarding `CN(CCC(=O)O)Cc1cccc(Cl)c1`, the inhibition was 69.7% (active). Regarding `COc1ccccc1N1C(=O)NC(=O)/C(=C/c2cc(OC)c(O)c([N+](=O)[O-])c2)C1=O`, the inhibition was -6.01% (inactive). Regarding `Cc1cn2c(=O)c(C(=O)Nc3ccc(Br)c(C)c3)cnc2s1`, the inhibition is 3.85% (inactive). On to `COc1ccc(CCCOC(Cn2ccnc2)c2ccc(OC)cc2)cc1` (stereo unspecified), for which the inhibition was -16.1% (inactive) and 0.54% (inactive). Consider `Cn1c(-c2ccc(F)cc2)cnc1NCc1cccnc1`, for which the inhibition is 72.7% (active).

As to `Cc1ccc2oc(-c3ccc(C)c(NC(=O)c4ccc(Cl)c([N+](=O)[O-])c4)c3)nc2c1`, the inhibition was 14.9% (inactive). Regarding `COCCNC(=O)Nc1ccc2nc(-c3ccco3)c(-c3ccco3)nc2c1`, the inhibition is 87.1% (active). Take `Cn1c(C(=O)O)c(CC(=O)Nc2ccc(F)cc2)c2ccccc21`: the inhibition is -7.75% (inactive). In the case of `CC1=C(C(=O)OC2CCCC2)C(c2ccc(C)o2)C2=C(CCCC2=O)N1` (stereo unspecified), the inhibition is 2.33% (inactive). In the case of `O=C(CN1CCN(C(=O)Nc2c(F)cccc2F)CC1)c1ccco1`, the inhibition was 39.7% (inactive). For `CN1C(=O)c2ccc(NC(=O)c3c(F)cccc3F)cc2C1=O`, the inhibition was 4.14% (inactive). In the case of `COc1ccc(/C=N/N2CCN(C)CC2)cc1OCc1ccccc1`, the inhibition is 21.7% (inactive). Then `CCOC(=O)c1sc(NC(=O)c2ccc(S(=O)(=O)N3CCc4ccccc43)cc2)nc1-c1ccccc1`, with 15.2% (inactive); and `COc1cc(/C=N/NC(=O)c2cccnc2)ccc1Oc1ccc([N+](=O)[O-])cc1[N+](=O)[O-]`, with 12.4% (inactive); and `Cc1ccc(CN2CCN(Cc3ccncc3)CC2)cc1`, with 77.5% (active).

Regarding `O=CN1CCN(S(=O)(=O)c2ccccc2[N+](=O)[O-])CC1`, the inhibition is -7.16% (inactive). Consider `CSc1cccc(NC(=O)C2C3C=CC4(O3)C2C(=O)N(CCCN2CCCC(C)C2)C4C(=O)NC2CCCCC2)c1` (stereo unspecified), for which the inhibition was 1.08% (inactive). With `CCOc1ccccc1CN1CCN(Cc2cccnc2)CC1CCO` (stereo unspecified) the figure was 8.25% (inactive); with `Cc1ccc(C(C)(C)C)c(OCCN2CCNCC2)c1`, 46.6% (inactive); with `C[C@@H](OCc1ccccc1)[C@@H]1NC(=O)[C@H]2CN(C(=O)Nc3cccc(F)c3)CCN2C1=O`, 75.3% (active).

In the case of `COc1cc(-c2cc(C(N)=O)on2)ccc1O`, the inhibition is 3.55% (inactive). Turning to `CC1=C(C#N)C(=O)NC(=O)/C1=C\c1ccc(-c2cccc(Cl)c2)o1`, the inhibition is -5.17% (inactive). Regarding `COC(=O)c1ccccc1NS(=O)(=O)c1ccc2[nH]c(=O)ccc2c1`, the inhibition was 6.38% (inactive). Then `COc1ccc(C(=O)Nc2ccc3scnc3c2)cc1`, with -2.75% (inactive).

`CSc1ccccc1NC(=O)c1cc2nc(-c3ccc(Br)cc3)cc(C(F)(F)F)n2n1`: the inhibition was -5.34% (inactive).

As to `O=C(c1ccccc1)N1CCN(Cc2ccc(Cl)cc2)CC1`, the inhibition is 48.9% (inactive). Turning to `CC(C)NC(=O)/C=C/c1cccc([N+](=O)[O-])c1`, the inhibition is -4.32% (inactive).

On to `O=C(NCC(c1cccnc1)N1CCOCC1)c1ccc(F)cc1` (stereo unspecified), for which the inhibition was -7.05% (inactive).

Consider `Cc1cccc(CNc2ncnc3sc(C(=O)N(C)C4CCOC4)c(C)c23)n1` (stereo unspecified), for which the inhibition is -1.76% (inactive). With `COc1cc(CN2CCN(c3ccccn3)CC2)cc(OC)c1O` the figure was 19.3% (inactive). Take `CCN(CC)C(=O)C1CCCN(Cc2cccc(Cl)c2)C1` (stereo unspecified): the inhibition is 55.2% (active).

Take `CC(C)N(CCNc1nc(N2CCCC2CO)nc2nc[nH]c12)C(C)C` (stereo unspecified): the inhibition was 5.38% (inactive). For `Cc1ccc(C(=O)NNC(=O)C2Cc3ccccc3CN2C(=O)c2ccco2)cc1` (stereo unspecified), the inhibition is 3.81% (inactive). Then `CSc1ccc(CN2CCN(S(=O)(=O)c3ccc([N+](=O)[O-])cc3)CC2)cc1`, with 53.2% (active); and `COc1ccc2nc(N3CCN(CCNC(=O)c4ccco4)CC3)sc2c1`, with -9.88% (inactive); and `C=CCN(CC=C)CCCOc1ccc([N+](=O)[O-])c(C)c1`, with 22.8% (inactive).

With `COc1cccc(OC)c1C(=O)N1CCN(Cc2cccnc2)CC1`, the inhibition was 79.5% (active). Then `Cc1nc2sc3c(c2c(=O)n1/N=C/c1ccccc1[N+](=O)[O-])CCCC3`, with -7.66% (inactive). With `CCn1cc(C(=O)N[C@H](C)Cn2nnc3ccccc32)c(=O)c2ccc(C)nc21` the figure was 0.5% (inactive). Take `CC1CCN(C(=O)CSc2nc3c(c(=O)n2CCc2ccccc2)SCC3)CC1`: the inhibition was -10.8% (inactive).

On to `COc1cc(CN2CCN(Cc3ccc(Cl)cc3)CC2)c([N+](=O)[O-])cc1OC`, for which the inhibition was 65.5% (active). With `COc1cc(C2C3=C(Nc4[nH]c(=O)[nH]c(=O)c42)C(=O)CC(C)(C)C3)ccc1O` (stereo unspecified) the figure was -4.39% (inactive); with `Cc1cccc(C(=O)Nc2ccc3oc(-c4ccc(Cl)c(Cl)c4)nc3c2)c1`, 6.63% (inactive). Regarding `O=S(=O)(c1ccc(-c2csc(N3N=C(c4cccs4)CC3c3ccc(F)cc3)n2)cc1)N1CCCCC1` (stereo unspecified), the inhibition was 12% (inactive). Consider `Cc1ccc(S(=O)(=O)NC(=NC(CC(=O)O)C(=O)O)c2ccccc2)cc1` (stereo unspecified), for which the inhibition was -0.64% (inactive). Then `COc1cc(CN2CCC(O)CC2)ccc1OCc1ccccc1`, with -15% (inactive); and `Cc1ccccc1NC(=O)C(=O)N1CCCCC1`, with -9.16% (inactive); and `Cc1ccc(C(C)C)c(OCCCn2ccnc2)c1`, with 9.69% (inactive). As to `O=C1NC(=S)N(Cc2ccco2)C(=O)/C1=C\c1ccc(N2CCOCC2)cc1`, the inhibition is 75.1% (active).

As to `O=C(CC1OC(=O)c2ccccc21)OCC(=O)c1ccc(F)cc1` (stereo unspecified), the inhibition was 18.3% (inactive). Consider `O=C1NC2(CCCCC2)N(C(=O)c2ccc(Cl)cc2)C2=C1CCCC2`, for which the inhibition was 9.62% (inactive). As to `O=C(CCCN1C(=O)/C(=C\c2ccco2)SC1=S)Nc1ccccc1C(=O)O`, the inhibition is 9.5% (inactive). Take `O=C(N/N=C/c1cc(Br)ccc1O)c1ccc(=O)[nH]n1`: the inhibition is 80.2% (active).

As for `C1=CC2CC1CC2CN1CCN(Cc2c[nH]c3ccccc23)CC1` (stereo unspecified), the inhibition is 64.4% (active). Then `NC(=O)CCn1cc(/C=C2\Cc3ccccc3C2=O)c2ccccc21`, with -5.7% (inactive). As for `c1ccc(-c2ccccc2OCCNCCN2CCOCC2)cc1`, the inhibition was 58.3% (active). As for `O=C1C(=O)N(Cc2cccnc2)C(c2ccncc2)/C1=C(\O)c1ccccc1` (stereo unspecified), the inhibition was 11.9% (inactive). As for `CCN(CC)CC(=O)Nc1c2c(nc3ccccc13)N(c1cccc(C)c1)CC2`, the inhibition is 65.6% (active). On to `Cc1ccc(S(=O)(=O)N/N=C/c2cccnc2)cc1[N+](=O)[O-]`, for which the inhibition was -30.1% (inactive). For the molecule `C=CCOc1ccc(C2Nc3ccccc3-c3nnc(SC)nc3O2)cc1` (stereo unspecified), the inhibition was 3.95% (inactive). With `O=C(CSc1nnc2ncccn12)N1CCN(c2ccccc2F)CC1` the figure was -5.77% (inactive); with `C[C@@H](c1ccccc1)N1C(=O)[C@H]2[C@H]3[C@H](O)C=CC(=O)[C@@H]3CC[C@H]2C1=O`, 17.6% (inactive). Take `COc1cc(CNC(C)(C)C)ccc1OCCO`: the inhibition is -1.33% (inactive). In the case of `CCCc1[nH]n(-c2ccc(F)cc2)c(=O)c1CNN1CCOCC1`, the inhibition is -2.83% (inactive). With `CCCS(=O)(=O)N1CCN(c2ccc(C)nn2)CC1`, the inhibition was 1.44% (inactive). Then `N#Cc1nc(COc2cccc(Cl)c2)oc1NCCCn1ccnc1`, with 62.2% (active).

Take `C/C(=N\Nc1ccc(Cl)nn1)c1ccccc1O`: the inhibition was 61.1% (active). As to `Clc1ccccc1/C=N/Nc1nccnc1Cl`, the inhibition is -4.68% (inactive).

For the molecule `O=C1CCN(Cc2cccnc2)CCN1Cc1c(F)cc(F)cc1F`, the inhibition was 10.8% (inactive).

For `Nc1ccc(S(=O)(=O)O)c2cc(S(=O)(=O)O)cc(O)c12`, the inhibition is 63.3% (active). Then `CC(=O)NC(CC(C)C)C(=O)NC(C(=O)OCc1ccccc1)C(C)C` (stereo unspecified), with 11.1% (inactive); and `N#CC1=C(SCC(=O)Nc2cccc(F)c2)NC(=O)CC1c1ccccc1F` (stereo unspecified), with 3.64% (inactive); and `Oc1c(C(c2ccccn2)N2CCOCC2)ccc2cccnc12` (stereo unspecified), with 75.7% (active). Take `CC1CCN(S(=O)(=O)c2ccc(F)c(C(=O)Nc3cc(Cl)ccc3Cl)c2)CC1`: the inhibition is -3.2% (inactive).

Consider `COC(=O)c1sc(NC(=O)c2ccncc2)c(C#N)c1C`, for which the inhibition was 22.1% (inactive). For `O=C(CN1CCSCC1)N/N=C/c1ccc(Cl)cc1`, the inhibition is 17.4% (inactive). Turning to `Clc1cccc(CN2CCN(c3ccccn3)CC2)c1`, the inhibition was 50.1% (inactive). Take `Cc1ccc(OCCN2CCNCC2)c(Cl)c1`: the inhibition is 36.1% (inactive).

Regarding `O=C(NCCc1ccc(F)cc1)c1ccc(Br)o1`, the inhibition was -9.44% (inactive). With `COc1cccc(CN2CCC(C(=O)NC(C)(C)C)CC2)c1`, the inhibition was 18.9% (inactive).

Take `C/C(CC(=O)Nc1ccc(Cl)cc1C)=N\NC(=O)c1ccc([N+](=O)[O-])c(Cl)c1`: the inhibition was 14% (inactive).
